Data reported in the supplement of paper PMC13380429.

Tested on: Vero E6 infected with SARS-CoV-2
Test: inhibition of SARS-CoV-2 cytopathic effect; higher = more antiviral protection, active = above 15
Conditions: 48 h

Measured: inhibition of SARS-CoV-2 cytopathic effect

O=C[C@H](O)[C@@H](O)[C@H](O)CO [xylose]
inactive: 1 nM 2.36% | 8.33 nM 1.7% | 100 nM -0.84% | 833.33 nM -1.64% | 10000 nM -4.41%

NC[C@@](O)(c1ccc(Cl)cc1)c1ccc(-c2cn[nH]c2)cc1
inactive: 1 nM -0.97% | 8.33 nM 1% | 100 nM -2.8% | 833.33 nM -3.57% | 10000 nM -13.7%

C[C@]12Cc3c[nH]nc3C[C@@H]1CC[C@@H]1[C@@H]2CC[C@@]2(C)[C@H]1CC[C@]2(C)O [stanozolol]
inactive: 1 nM -3.58% | 8.33 nM -5.17% | 100 nM -4.66% | 833.33 nM -3.19% | 10000 nM -5.61%

COC(=O)[C@H](NC(=O)c1cc(-c2ccccc2)nc2ccccc12)c1ccccc1
inactive: 1 nM 2.67% | 8.33 nM 2.5% | 100 nM 0.38% | 833.33 nM 0.39% | 10000 nM 1.12%

CC(=O)N[C@H](Cc1ccc2ccccc2c1)C(=O)N[C@H](Cc1ccc(Cl)cc1)C(=O)N[C@H](Cc1cccnc1)C(=O)N[C@@H](CO)C(=O)N[C@@H](Cc1ccc(O)cc1)C(=O)N[C@H](CCCNC(N)=O)C(=O)N[C@@H](CC(C)C)C(=O)N[C@@H](CCCNC(=N)N)C(=O)N1CCC[C@H]1C(=O)N[C@H](C)C(N)=O [cetrorelix]
inactive: 1 nM -4.73% | 8.33 nM -2.29% | 100 nM 5.4% | 833.33 nM 5.13% | 10000 nM 8.43%

CN[C@@H]1[C@@H](O)[C@@H](O[C@@H]2[C@@H](O)[C@H](O[C@H]3O[C@H](CN)[C@@H](O)[C@H](O)[C@H]3O)[C@@H](N)C[C@H]2NC(=O)[C@@H](O)CN)OC[C@]1(C)O [isepamicin]
inactive: 1 nM -2.06% | 8.33 nM 1% | 100 nM 3.72% | 833.33 nM -1.29% | 10000 nM -1.06%

C/C(=N\NC(=O)[C@@H]1C(=O)NC[C@H]1c1ccccc1)c1cccc(Br)c1
inactive: 1 nM -1.05% | 8.33 nM 1.12% | 100 nM 1.69% | 833.33 nM -2.01% | 10000 nM -2.3%

CN1CCC(=C2c3ccccc3C=Cc3ccccc32)CC1 [cyproheptadine]
inactive: 1 nM 1.35% | 8.33 nM -0.26% | 100 nM -1.02% | 833.33 nM -0.75% | 10000 nM -4.89%

OC[C@@H](O)[C@@H](O)[C@@H](O)CO [ribitol]
inactive: 1 nM 2.52% | 8.33 nM 3.83% | 100 nM 1.9% | 833.33 nM 3.1% | 10000 nM 1.14%

Cc1ccc2c(c1)[C@]13CCCC[C@@H]1[C@H](C2)N(C)CC3 [dimemorfan]
inactive: 1 nM 0% | 8.33 nM 0.39% | 100 nM 0.04% | 833.33 nM 1.02% | 10000 nM 0.98%

Cc1ccc(NC(=O)CCCCCC(=O)Nc2ccccc2N)cc1
inactive: 1 nM 2.4% | 8.33 nM 1.59% | 100 nM 0.54% | 833.33 nM 1.31% | 10000 nM 3.57%

NS(=O)(=O)c1ccc2c(c1)C1C=CCC1C(c1ccc(Br)cc1)N2 (stereo not given)
inactive: 1 nM -1.04% | 8.33 nM 1.37% | 100 nM -1.73% | 833.33 nM -1.33% | 10000 nM -0.61%

CCN(CC)CCN[C@@H](C(=O)OCCC(C)C)c1ccccc1 [camylofine-chlorhydrate]
inactive: 1 nM -0.61% | 8.33 nM -0.68% | 100 nM -1.25% | 833.33 nM 0.17% | 10000 nM -1.1%

N#Cc1ccnc(N2C(=O)CC[C@H]2C(=O)N(c2cncc(F)c2)[C@H](C(=O)NC2CC(F)(F)C2)c2ccccc2Cl)c1 [ivosidenib]
inactive: 1 nM -0.33% | 8.33 nM 3.62% | 100 nM 0.3% | 833.33 nM 0.14% | 10000 nM 3.82%

C[C@H](Nc1ncnc2[nH]cnc12)c1cc2ccc(F)cc2nc1-c1ccccn1
inactive: 1 nM 0.375% | 8.33 nM 4.37% | 100 nM 4.2% | 833.33 nM 1.33% | 10000 nM -3.42%

Cc1cc(NC(=O)Nc2ccc(N(C)C)cc2)c2cc(F)cc(F)c2n1
inactive: 1 nM -0.11% | 8.33 nM 0.56% | 100 nM 1.66% | 833.33 nM 3.02% | 10000 nM 4.9%

CCn1cc(-c2cccc(C(F)(F)F)c2)c2sc(C(=N)NC3CCS(=O)(=O)CC3)cc2c1=O
inactive: 1 nM 1.59% | 8.33 nM 3.81% | 100 nM 1.38% | 833.33 nM 0.93% | 10000 nM -7.19%

Clc1ccccc1CN1CCc2sccc2C1 [ticlopidine]
inactive: 1 nM -1.31% | 8.33 nM -0.14% | 100 nM 0.36% | 833.33 nM 1.94% | 10000 nM -1.5%

CC(C)(C)c1cc(/C=C(\C#N)C(N)=S)cc(C(C)(C)C)c1O [tyrphostin-AG-879]
inactive: 1 nM -1.49% | 8.33 nM -0.31% | 100 nM -1.98% | 833.33 nM 5.42% | 10000 nM 8.93%

CC(=O)Nc1ccc(NC(=S)NC(=O)c2ccc(C(C)(C)C)cc2)cc1 [tenovin-1]
inactive: 1 nM -0.23% | 8.33 nM 0.85% | 100 nM 1.6% | 833.33 nM -7.1% | 10000 nM -8.92%

CCN(CC)C(C)C(=O)c1ccccc1 (stereo not given) [amfepramone]
inactive: 1 nM -1.18% | 8.33 nM 1.39% | 100 nM -1.99% | 833.33 nM 1.34% | 10000 nM -0.09%

Nc1ncnc2c1ncn2[C@@H]1O[C@H](C[C@@H](N)CC[C@H](N)C(=O)O)[C@@H](O)[C@H]1O [sinefungin]
inactive: 1 nM -10.5% | 8.33 nM -10.2% | 100 nM -10% | 833.33 nM -7.77% | 10000 nM -7.24%

O=C(O)c1cn(-c2ccc(F)cc2)c2cc(N3CCNCC3)c(F)cc2c1=O [sarafloxacin]
inactive: 1 nM -2.73% | 8.33 nM -5.26% | 100 nM -3.5% | 833.33 nM -5.86% | 10000 nM -4.93%

Cn1cc(C(=O)C(=O)N[C@H]2CN3CCC2CC3)c2ccccc21
inactive: 1 nM 0.78% | 8.33 nM 1.33% | 100 nM 0.72% | 833.33 nM -1.49% | 10000 nM 1.51%

CCCc1nc2c(C)cc(-c3nc4ccccc4n3C)cc2n1Cc1ccc(-c2ccccc2C(=O)O)cc1 [telmisartan]
inactive: 1 nM -1.56% | 8.33 nM -2.17% | 100 nM -4.81% | 833.33 nM 2.3% | 10000 nM 1.33%

CC(C)(C)C(=O)/C(=N/c1ccc(Cl)cc1)NNc1ccc(Cl)cc1
inactive: 1 nM 1.8% | 8.33 nM -0.69% | 100 nM 1.03% | 833.33 nM 0.66% | 10000 nM -7%

O=C(Nc1ncc(SCCN2CCCC2)s1)[C@]1(c2ccc(S(=O)(=O)C3CC3)cc2)C[C@H]1C1CCCCC1
inactive: 1 nM 1.58% | 8.33 nM -0.96% | 100 nM -2.63% | 833.33 nM -2.76% | 10000 nM -5.6%

CCN(CC)c1ccc(/C=N/NC(=O)c2ccc(O)cc2)cc1
inactive: 1 nM -0.79% | 8.33 nM 2.18% | 100 nM 0.82% | 833.33 nM -0.79% | 10000 nM 0.11%

COCC[n+]1c2c(n(Cc3cnccn3)c1C)C(=O)c1ccccc1C2=O
inactive: 1 nM 0.33% | 8.33 nM 4.83% | 100 nM 2.74% | 833.33 nM -2.2% | 10000 nM -9.2%

CC(C)(C(=O)O)c1ccc(C(O)CCCN2CCC(C(O)(c3ccccc3)c3ccccc3)CC2)cc1 (stereo not given) [fexofenadine]
inactive: 1 nM 0.81% | 8.33 nM -0.73% | 100 nM -0.49% | 833.33 nM 1.17% | 10000 nM 2.18%

O=C(NC1CCOCC1)c1ccc(-c2cc(-c3c[nH]nc3-c3ccccn3)ccn2)cc1
inactive: 1 nM 1% | 8.33 nM 0.61% | 100 nM 0.23% | 833.33 nM 4.34% | 10000 nM 3.89%

CC1(C)O[C@@H]2C[C@H]3[C@@H]4CCC5=CC(=O)C=C[C@]5(C)[C@@]4(F)[C@@H](O)C[C@]3(C)[C@]2(C(=O)CO)O1
inactive: 1 nM 0.1% | 8.33 nM -0.04% | 100 nM 1.38% | 833.33 nM 1.4% | 10000 nM -0.1%
